# Reference: PubChem BioAssay
# Assay: compound binding in COS7 lysate, probe aLAP1, primary screen, cell lysate, small-molecule microarray (AID 1124);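 further: lysate comes from COS7 cells expressing LAP1 and is applied at 0.3 µg/mL; score merges spot fluorescence near 667 nm with signal-to-noise over triplicate slides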
# Conditions: probe aLAP1, fluorescence, higher = more signal
row,Compound,composite z-score
1,CCOC(=O)C1=CC[C@@H](c2ccccc2)N(S(=O)(=O)c2ccc(C)cc2)[C@@H]1C#N,-0.0567
2,C=CCN1C(=O)[C@]2(O[C@H](CCO)[C@@H]([Si](C)(C)c3ccc(OC)cc3)[C@@H]2C)c2cc(N3C(=O)c4ccccc4Oc4ccccc43)ccc21,0.199
3,C=CCOC(=O)[C@H]1[C@@H]2C(=O)O[C@@H](c3ccccc3)[C@@H](c3ccccc3)N2[C@@H](c2ccc(OCCOC(=O)[C@H]3C[C@H]4C(=O)NCC(=O)N4[C@H]3c3ccc(O)cc3)cc2)[C@]12C(=O)Nc1ccccc12,0.96
4,C=CCOC(=O)[C@H]1[C@@H]2C(=O)O[C@@H](c3ccccc3)[C@@H](c3ccccc3)N2[C@@H](c2ccc(OCCOC(=O)[C@@H]3C[C@@H]4C(=O)N[C@@H](Cc5ccccc5)C(=O)N4[C@@H]3c3ccc(O)cc3)cc2)[C@]12C(=O)Nc1ccc(I)cc12,-0.052
5,CC(C)[Si](C#Cc1ccccc1)(O[C@H](c1ccccc1)c1cn(Cc2ccccc2)nn1)C(C)C,0.471
6,O=C(NCCN1CCOCC1)[C@@H]1c2ccccc2C(=O)N(CC23CC4CC(CC(C4)C2)C3)[C@H]1c1ccc(CO)cc1,0.522
7,O=C1O[C@@H](c2ccccc2)[C@@H](c2ccccc2)N2[C@@H](c3ccccc3OCCO)[C@]3(C(=O)Nc4ccc(C#CC5(O)CCCCCC5)cc43)[C@@H](C(=O)N3CCCCCCC3)[C@H]12,1.41
8,CCOC(=O)C[C@H]1[C@H](OC(=O)c2ccc(-c3ccccc3)cc2)[C@@H](NC(=O)C2CCCCC2)c2cc(OCCCO)ccc2N1C(=O)Cc1ccc(OC)cc1,0.652
